Source: PubChem (several laboratories)
GASC-1 inh = blocks human GASC-1 demethylase activity | inhibition, % at 2.35 µM | GST-JMJD2C(1-420) H3K9me3 demethylation, DELFIA europium | AID 2099 | 330,000 compounds, 0.069% hits;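 active = more than half of a compound's replicate wells show inhibition beyond 50%, single wells judged on their own value; inconclusive = some, but no more than half, of replicates pass 50% inhibition; inactive = no replicate passes 50% inhibition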;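 also: signal counts dimethyl H3K9 product captured on neutravidin plate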
GRK2 aptamer HTS = inhibitors of human GRK2 displacing RNA aptamer | P25098 | bead flow cytometry, FAM-aptamer displacement from GRK2 | inhibition of aptamer binding, % at 10 µM | 330,000 compounds, 0.59% hits;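 active = inhibition of aptamer binding above 40%, roughly 3 SD of noise, on plates passing a quality check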;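 also: median bead fluorescence of bound FAM aptamer so fluorescent compounds give negative values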
VLA-4 inh = inhibition in a human VLA-4 binding assay; VLA-4 expressing cells, ligand binding flow cytometry; inhibition, % (about 7 µM as worked out from the volumes in the protocol); 330,000 compounds, 0.2% hits; in the data active = inhibition above about 50%
DSG3 Ab inh = human desmoglein-3 autoantibody binding inhibition; DSG3-coupled beads, scFv-anti-DSG3-GFP binding, flow cytometry; stronger effect = lower value; binding (percent of control), % at 10 µM; AID 588358; 310,000 compounds, 0.48% hits; P32926;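 active = binding more than 3 SD below its plate's average and above zero; inconclusive = below that plate limit but binding exactly zero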;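 also: hits lower antibody fragment binding to DSG3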
PREPL inh = human PREPL enzyme inhibition; recombinant PREPL, fluorescence polarization activity-based probe; inhibition, % at 5.96 µM; 320,000 compounds, 0.68% hits; in the data active = inhibition above about 43%
Target sequence (Q4J6C6 whole entry, looked up): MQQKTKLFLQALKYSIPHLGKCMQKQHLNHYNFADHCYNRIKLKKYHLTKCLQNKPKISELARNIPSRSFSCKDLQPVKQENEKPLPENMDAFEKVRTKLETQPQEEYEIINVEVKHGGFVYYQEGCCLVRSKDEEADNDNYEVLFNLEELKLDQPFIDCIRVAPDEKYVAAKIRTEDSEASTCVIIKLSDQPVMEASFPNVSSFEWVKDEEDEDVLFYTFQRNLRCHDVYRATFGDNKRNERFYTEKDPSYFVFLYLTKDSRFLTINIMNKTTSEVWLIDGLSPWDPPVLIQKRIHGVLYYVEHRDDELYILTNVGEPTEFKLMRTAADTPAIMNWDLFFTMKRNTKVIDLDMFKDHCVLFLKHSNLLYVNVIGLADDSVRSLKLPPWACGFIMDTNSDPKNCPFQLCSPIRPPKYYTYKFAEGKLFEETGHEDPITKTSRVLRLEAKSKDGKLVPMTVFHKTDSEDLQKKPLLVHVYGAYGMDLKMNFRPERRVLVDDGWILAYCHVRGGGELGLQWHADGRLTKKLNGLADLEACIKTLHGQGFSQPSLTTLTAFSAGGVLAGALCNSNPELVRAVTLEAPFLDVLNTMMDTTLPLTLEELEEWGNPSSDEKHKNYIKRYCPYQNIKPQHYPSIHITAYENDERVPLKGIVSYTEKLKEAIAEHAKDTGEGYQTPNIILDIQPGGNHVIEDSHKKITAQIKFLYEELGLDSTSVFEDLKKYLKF
GRK2 inh confirm = confirmation of human GRK2 inhibitors displacing RNA aptamer | aptamer displacement, % at 10 µM | 2,000 compounds, 4% hits | shares compounds with GRK2 aptamer HTS | AID 504451 | bead-bound GRK2, FAM-aptamer displacement, flow cytometry;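 active = aptamer displacement above 40%, near three times the noise of non-fluorescent compounds, on plates passing quality checks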;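 also: negative values mostly reflect intrinsic compound fluorescence rather than true enhancement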
Aptamer quench 1 = quenches fluorescent RNA aptamer, GRK2 hit artifact; fluorescence change (kMESF span), kMESF (no concentration beside the values); AID 504521; 110 tested, under 10 active; Fluorescent RNA aptamer beads, quenching, flow cytometry; stronger effect = higher value; shares compounds with GRK2 aptamer HTS;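 active = compounds whose bead fluorescence drops by more than 37 kMESF across the dose range, marking them as dye quenchers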
Aptamer quench SP = aptamer fluorescence quenching in GRK2 counter-screen. 2,000 tested, under 10 active. shares compounds with GRK2 aptamer HTS. AID 504580. Carboxyfluorescein RNA aptamer on beads, flow cytometry quenching; stronger effect = lower value. fluorescence response (% of DMSO), % at 10 µM;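 active = compounds that quench the bead-bound fluorescent RNA probe, cutting fluorescence to under half of the solvent control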;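 also: counterscreen run without GRK2 so only probe quenching by compound is measured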
GRK2 CP2 = confirmation of human GRK2 inhibitors binding RNA aptamer site | bead-bound GRK2, FAM-aptamer displacement, flow cytometry | shares compounds with GRK2 aptamer HTS | inhibition of aptamer binding, % at 10 µM | 360 tested, under 10 active;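 active = inhibition of aptamer binding above 40%, about triple the noise seen with nonglowing compounds, on plates passing quality control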;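 also: negative values mostly come from compounds that fluoresce themselves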
Aptamer quench3 = counter-screen for GRK2 aptamer inhibitors: fluorescent aptamer quenchers | AID 504819 | 25 tested, under 10 active | shares compounds with GRK2 aptamer HTS | Streptavidin beads, FAM-RNA aptamer fluorescence quenching, flow cytometry | change in fluorescence (kMESF span), kMESF (test concentration not listed);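 active = compounds quenching the bead-bound labeled aptamer, with fluorescence dropping by more than 37 kMESF over the dose range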
FAM quench SP = quenches fluorescent RNA aptamer, GRK2 hit artifact; shares compounds with GRK2 aptamer HTS; carboxyfluorescein RNA aptamer beads, flow cytometry quenching; stronger effect = lower value; fluorescence response vs DMSO, % at 10 µM; 360 tested, under 10 active; AID 588494;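 active = response vs DMSO under 50%, meaning signal dropped by over half, treated as fluorescence quencher; inconclusive = no clear call, values can overlap the other calls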;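 also: labelled aptamer on streptavidin beads without GRK2 as a quench counter-screen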
FAM quench PS1 = counter-screen for GRK2 aptamer binding inhibitors: aptamer fluorescence quenching. Bead-bound FAM RNA aptamer fluorescence quenching, flow cytometry; stronger effect = lower value. shares compounds with GRK2 aptamer HTS. fluorescence ratio to DMSO, % at 11.1 µM. 35 tested, under 10 active;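 active = compounds that dim the fluorescent label, raw bead signal shifting by over 33 units between lowest and highest dose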
Numbers stand for hits; i = inactive; ? = inconclusive; nt = not tested or not shown. Hits are enriched below; roughly 1.6% of the tested compounds scored in any of these assays.

SMILES	GASC-1 inh	GRK2 aptamer HTS	VLA-4 inh	DSG3 Ab inh	PREPL inh	GRK2 inh confirm	Aptamer quench SP	others
Cc1ccc(C(=O)N/N=C/c2cc(Br)ccc2O)cn1	i	73	i	i	i	i	i
O=C(/C=C/c1ccc(Br)o1)OCc1nc2ccsc2c(=O)[nH]1	i	88	i	50	i	i	i
CCOC(=O)C1=C(COC(=O)c2ccco2)NC(=O)NC1CC (stereo not drawn)	nt	83	i	nt	i	i	i
CCn1cc(CNC(=O)C2C3CCC(C3)C2C(=O)O)cn1 (stereo not drawn)	i	i	i	i	i	i	i
Cc1cc(OCc2nc(-c3ccncc3)no2)cc(C)c1Cl	i	47	i	i	i	i	i
O=C(Cn1cc(C(=O)c2cccs2)c2ccccc21)NCc1ccc2c(c1)OCO2	i	69	i	i	i	i	i
COc1ccc(CCN2CC(C(=O)N(C)CCOc3ccccc3)CCC2=O)cc1 (stereo not drawn)	i	i	i	i	i	i	i
CCN(CC(=O)Nc1c(F)cccc1F)C(=O)CNC(=O)c1cccs1	i	i	i	i	i	nt	nt
COC(=O)c1ccc(NC(=O)CCS(=O)(=O)c2ccc3c(c2)NC(=O)C(C)S3)cc1 (stereo not drawn)	i	i	i	i	i	nt	nt
CC(C(=O)O)n1c2ccccc2c2cnn(C)c(=O)c21 (stereo not drawn)	i	95	i	i	nt	i	i
NNC(=O)c1ccccc1-n1cccc1	i	i	i	i	i	nt	nt	GRK2 CP2=i;FAM quench SP=i
NCCCC[C@H]1NC(=O)[C@H](CCC(=O)O)NC(=O)c2cc([N+](=O)[O-])cc(I)c2OCC[C@@H](C(N)=O)NC1=O	i	56.0	i	nt	i	i	i
O=C1/C(=C/c2ccc(Cl)cc2)SC(=S)N1CCC(=O)N1CCCCC1CCO (stereo not drawn)	i	i	i	i	i	nt	nt
Nc1c(C(=O)NC2CCCC2)c2nc3ccccc3nc2n1/N=C/c1ccco1	i	i	i	nt	i	nt	nt
COC(=O)C1=C(C(=O)OC)[C@]2([C@H]3CC=CCN[C@@H](Cc4ccccc4)C(=O)N3Cc3ccccc3)C=C[C@H]1O2	nt	nt	nt	i	nt	nt	nt
COC(=O)c1ccc(NC(=O)CCS(=O)(=O)c2ccc(Br)cc2)cc1	i	58.0	i	i	i	i	i	Aptamer quench 1=i;Aptamer quench3=i;FAM quench PS1=i
O=C(NCC1CCCO1)c1cccc(NC(=O)c2ccco2)c1 (stereo not drawn)	i	i	i	nt	i	i	i
Cc1ccc2nc3sc(C(=O)NCc4ccco4)c(N)c3cc2c1	i	i	i	i	i	nt	nt
CCC(=O)c1c[nH]c(C(=O)NCCCN2CCOCC2)c1	i	i	i	i	i	nt	nt
CC(C)c1ccc(N2C(=O)CC(NNC(=O)c3cccnc3)C2=O)cc1 (stereo not drawn)	i	98	i	i	i	i	i
CCn1c(SCC(=O)N2CCCC2)nc2c(c1=O)SC(C)C2 (stereo not drawn)	i	i	i	i	i	nt	nt
CCOC(=O)[C@H]1[C@H]2COc3ccccc3[C@@H]2N2C(=O)c3cc(OC)ccc3NC(=O)[C@@]12C	i	nt	nt	i	i	nt	nt
C=CCOC(=O)CSCC(NC(=O)OC(C)(C)C)C(=O)OCC (stereo not drawn)	i	86	i	?	i	i	i
O=C(c1ccccc1)c1c2c(cc3sc4ccccc4[n+]13)-c1cccc3cccc-2c13	i	76.0	i	i	i	69.8	i	Aptamer quench 1=i
Cc1cc(C)nc(/N=C2\NC(=O)CC(C(=O)O)N2CCc2c[nH]c3ccccc23)n1 (stereo not drawn)	i	60	i	i	i	i	i
SMILES	GASC-1 inh	GRK2 aptamer HTS	VLA-4 inh	DSG3 Ab inh	PREPL inh	GRK2 inh confirm	Aptamer quench SP	others
Cc1cccc2c(C(=O)n3cccn3)cc(-c3ccccc3Cl)nc12	i	i	i	i	i	i	i
CC(C)NC[C@H](O)COc1cccc2ccccc12	i	i	i	nt	i	i	i
Cc1ccc(CNC(=O)CC(C)S(=O)(=O)c2ccc3c(c2)NC(=O)C(C)S3)cc1 (stereo not drawn)	i	i	i	i	i	nt	nt	GRK2 CP2=i;FAM quench SP=i
COc1cccc(CN(Cc2cccnc2)S(=O)(=O)c2ccc(-n3cnnn3)c(C)c2)c1	i	i	i	i	i	i	i
CCN(C(=O)CSc1nc2ccccc2c(=O)n1-c1ccccc1F)C1CCS(=O)(=O)C1 (stereo not drawn)	i	i	i	i	i	nt	nt
COc1ccc(OC)c(C2Nc3c(Cl)ccc(C(=O)O)c3C3C=CCC32)c1 (stereo not drawn)	i	i	i	i	i	nt	nt
CCc1cccc(NC(=O)CCS(=O)(=O)c2ccc(Br)cc2)c1	i	93.0	i	i	i	72.8	i	Aptamer quench 1=i;Aptamer quench3=i
CCOC(=O)c1c(-c2cccs2)csc1NC(=O)CSc1ncn[nH]1	i	90	i	i	i	i	i
C=CCOc1ccc(C(=O)CC)cc1OC	i	93	i	i	i	i	i
CCOc1ccc(OCC)c(S(=O)(=O)NCc2ccccc2)c1	i	42	i	i	i	i	i
CCOC(=O)CNC(=O)C(CC(N)=O)NC(=O)OC(C)(C)C (stereo not drawn)	i	i	i	i	i	nt	nt
O=C(CN1CCc2ccccc21)NC(=O)NCc1ccccc1	i	42.0	i	i	i	70.1	i	Aptamer quench 1=i;FAM quench PS1=i
O=C(Oc1ccc(Cl)c2ccccc12)N1CCCCC1	i	99.0	i	i	i	i	i
CSc1ccc(CN2CCN(C(C)C)C(CCO)C2)cc1 (stereo not drawn)	i	91	i	i	i	i	i
COc1ccc(C(=O)N/C(=C\c2cn(C)c3ccccc23)C(=O)N2CCOCC2)cc1OC	i	57	i	i	i	i	i
COc1ccc(CN(C)C(=O)Cn2cc(C)c(=O)[nH]c2=O)cc1OC	nt	nt	nt	i	nt	nt	nt
